What all share (format): functional
In assay [1] the target is Solute carrier family 2, facilitated glucose transporter member 1 (Homo sapiens) (UniProt P11166). As to the kind of experiment: ST_JUDE_LEISH: Cytotoxicity at 2uM final concentration against transgenic Leishmania Mexicana promastigotes LmGLUT1 that are glucose transport deficient and complemented with the human glucose transporter GLUT1. Activity is measured by DNA content using SYBR green in vitro.

For assay [2], the target named is Hexose transporter 1 (Plasmodium falciparum) (UniProt O97467). As to the kind of experiment: ST_JUDE_LEISH: Cytotoxicity at 2uM final concentration against transgenic Leishmania Mexicana promastigotes LmPfHT that are glucose transport deficient and complemented with the Plasmodium falciparum hexose transporter. Activity is measured by DNA content using SYBR green in vitro.

Assay [3] addresses Glucose transporter (Leishmania mexicana) (UniProt O61059). Description: ST_JUDE_LEISH: Cytotoxicity at 2uM final concentration against transgenic Leishmania Mexicana promastigotes LmGT2 that are glucose transport deficient and complemented with the L. Mexicana glucose transporter 2. Activity is measured by DNA content using SYBR green in vitro.

Chain of Solute carrier family 2, facilitated glucose transporter member 1 (Homo sapiens) (P11166 whole entry): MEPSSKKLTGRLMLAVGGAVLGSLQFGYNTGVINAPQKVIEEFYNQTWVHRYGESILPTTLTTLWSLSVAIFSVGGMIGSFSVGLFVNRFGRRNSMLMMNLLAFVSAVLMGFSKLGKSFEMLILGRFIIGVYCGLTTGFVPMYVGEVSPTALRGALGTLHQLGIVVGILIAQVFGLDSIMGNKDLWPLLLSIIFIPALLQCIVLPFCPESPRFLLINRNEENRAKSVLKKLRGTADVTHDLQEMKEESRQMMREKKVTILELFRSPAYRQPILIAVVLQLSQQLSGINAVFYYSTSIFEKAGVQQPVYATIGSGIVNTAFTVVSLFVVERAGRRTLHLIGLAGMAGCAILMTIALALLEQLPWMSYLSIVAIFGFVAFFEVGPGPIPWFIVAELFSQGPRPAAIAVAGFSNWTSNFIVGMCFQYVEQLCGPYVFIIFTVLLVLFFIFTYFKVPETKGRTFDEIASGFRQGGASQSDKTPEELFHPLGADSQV

On to `Cc1cccc2nc(-c3cccc(-c4cccc(CNCCN5CCNCC5)c4)c3)[nH]c12`, for which the inhibition (commonly the relative decrease from the control value, in per cent) is 0.34% in assay [1], -3.8% in assay [2] and 0.48% in assay [3].

Turning to `Cc1cc(=NN=CC=Cc2ccccc2)c2cc(F)ccc2[nH]1`, the inhibition was found to be 0.37% in assay [1], 0.85% in assay [2] and 0.04% in assay [3].

Take `Cc1ccccc1C1CCN(C2CCC(NC(=O)c3ccc(-c4cc(C(F)(F)F)nn4C)s3)CC2)CC1` (stereo not drawn): the figures for the inhibition in assay [1], in assay [2] and in assay [3] were 10.8%, 9.92% and 9.51%, respectively.

Take `CN(C)CC(O)COc1ccc(Nc2ncc([N+](=O)[O-])c(Nc3ccccc3O)n2)cc1` (stereo not drawn): the inhibition stood at 2.66% in assay [1], 3.7% in assay [2] and 1.45% in assay [3].

Regarding `CC(C)(Oc1c(C2CCN(CCCCNC(=O)c3ccc(-c4ccc(Cl)cc4)cc3)CC2)ccc2c1CCCC2)C(N)=O`, the inhibition in assay [1] is -2.15%; in assay [2], -0.94%; in assay [3], -1.84%.

Take `COc1ccc2nccc([C@@H](O)CN3CCC(NC(=O)c4ccc(C5(C(F)(F)F)N=N5)cc4)CC3)c2c1`: the inhibition in assay [1] amounted to 14.3%; in assay [2] it was 24.5%; in assay [3] it was 40.7%.

`Cc1cccc2nc(-c3ccc(-c4cccc(CN5CCCC(N)C5)c4)s3)[nH]c12` (stereo not drawn): the inhibition in assay [1] was 12.7%; in assay [2] it was 11.2%; in assay [3], 11.7%.

Take `CCC(CC)N1CCN(CC(=O)Nc2ccc([N+](=O)[O-])cc2C(=O)Nc2cccc(OC)c2)CC1`: the inhibition is 3.1% in assay [1], 1.8% in assay [2] and 1.35% in assay [3].

Regarding `Cc1c(-c2ccc(C(=O)NC3CC(C)(C)NC(C)(C)C3)cc2)[nH]c2cc(Cl)c(Cl)cc12`, the inhibition in assay [1] is 10.9%; in assay [2] it was 8.08%; in assay [3] it was 13.8%.

`N#Cc1ccc2c(c1)CCN(CCC1CCC(NC(=O)/C=C/c3cnc4ccccc4c3)CC1)CC2` (stereo not drawn): the results for the inhibition in assay [1], in assay [2] and in assay [3] were 8.52%, 4.53% and 3.67%, respectively.

Turning to `Cc1cc(=NN=Cc2ccc(Cl)cc2)c2cc(C(F)(F)F)ccc2[nH]1`, the inhibition in assay [1] was 1.05%; in assay [2], -4.87%; in assay [3], 5.23%.

The record behind these values is ChEMBL document CHEMBL3433997, “St. Jude Leishmania screening dataset” (2016).
